# Screens as filed in PubChem.
# In the library only some 19% were active in any assay of this set; here they are far more common.
# Giardia kill: Small Molecules that selectively kill Giardia lamblia: qHTS | Giardia lamblia trophozoite viability | activity change, % at 7.66 µM, hits read low | 340,000 compounds, 0.15% hits | AID 540267, 2011; in the data active means activity change below about -80%; inconclusive means between about -30% and that limit;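 further: parasites exposed to compound for two days anaerobically before the ATP read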
#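 ATP-content bioluminescence gauges trophozoite survival. Cells (100/well) receive compound and incubate anaerobically for 48 hrs at 37 deg C; detection reagent follows for 15-30 min at room temperature.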
# ELG1 repair inh: qHTS screen for small molecules that inhibit ELG1-dependent DNA repair in human embryonic kidney (HEK293T) cells expressing luciferase-tagged ELG1; HEK293T ELG1-luciferase reporter, luminescence, 16 h; DNA damage induced by 5-fluorouridine; Potency, µM (series often up to 46.1 µM), for the others: top-dose activity change, negative = inhibition, most hits filed as inhibitors; 330,000 compounds, 2.3% hits; further: potency means the concentration at half of the fitted maximal effect; nearly all actives have a fitted effect of over 55% in size
#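 Cells (2,000 per well) received 5-fluorouridine plus test compound or DMSO and were incubated 16 hr at 37 °C, 5% CO2. Luciferase activity was read by luminescence 30 min after ONE-Glo addition; signal suppression marked inhibition of damage-induced ELG1 function.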
# IL1B secr inh: qHTS for Inhibitors of Inflammasome Signaling: IL-1-beta AlphaLISA Primary Screen. THP-1 LPS/ATP IL-1B secretion, AlphaLISA, 16 h; active compounds read low. activity change, % at 57.5 µM. 360,000 compounds, 4.7% hits. AID 743279, 2014; in the data active means activity change below about -50%; inconclusive means mostly about -30% to -49%
#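 THP-1 cells pretreated 1 hr with compounds (up to 57.5 uM final), then stimulated with LPS (250 ng/mL final) plus ATP (1.25 mM final); secreted IL-1B measured by AlphaLISA after 16 hr, decreased signal indicating inhibition.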
# TDP1 block: qHTS Assay for Inhibitors of Tyrosyl-DNA Phosphodiesterase (TDP1) | recombinant TDP1, AlphaScreen DNA substrate cleavage | Tyrosyl-DNA phosphodiesterase 1 (Homo sapiens), Q9NUW8 | Potency, µM (titrated, usually from 130 µM), for the others: top-dose activity change, negative = inhibition, most hits filed as inhibitors | 350,000 compounds, 0.28% hits; further: potency means the concentration at half of the fitted maximal effect; nearly all actives have a fitted effect of over 40% in size
# Target sequence (Q9NUW8 whole entry, looked up): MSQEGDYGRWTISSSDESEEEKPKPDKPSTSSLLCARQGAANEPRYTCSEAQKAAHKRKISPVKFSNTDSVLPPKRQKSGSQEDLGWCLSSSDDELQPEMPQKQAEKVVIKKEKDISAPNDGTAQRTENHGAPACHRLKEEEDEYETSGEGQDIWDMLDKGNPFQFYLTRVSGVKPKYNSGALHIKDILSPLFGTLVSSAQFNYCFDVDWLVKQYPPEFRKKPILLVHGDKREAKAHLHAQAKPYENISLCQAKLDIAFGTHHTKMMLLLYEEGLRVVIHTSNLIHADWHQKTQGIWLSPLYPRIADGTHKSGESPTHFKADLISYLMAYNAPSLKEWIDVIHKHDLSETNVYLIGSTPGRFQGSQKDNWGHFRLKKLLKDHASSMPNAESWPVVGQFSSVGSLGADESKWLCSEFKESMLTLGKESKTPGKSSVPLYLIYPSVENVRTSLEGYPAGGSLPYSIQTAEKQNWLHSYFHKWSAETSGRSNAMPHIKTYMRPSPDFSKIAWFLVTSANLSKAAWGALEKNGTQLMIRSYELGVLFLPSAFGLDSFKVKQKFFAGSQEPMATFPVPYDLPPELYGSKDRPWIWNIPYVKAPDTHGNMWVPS
#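 Recombinant E. coli-expressed Tdp1 (1 nM) preincubated with compound 15 min at RT, then 5'-biotin/3'-phosphotyrosine-FITC DNA substrate (15 nM) added for 5 min. AlphaScreen beads (10 ug/ml) added, 10 min RT; tyrosine-FITC cleavage read as signal loss.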
# TDP1 cell CPT: qHTS for Inhibitors of human tyrosyl-DNA phosphodiesterase 1 (TDP1): qHTS in cells in presence of CPT; chicken DT40 Tdp1-/-;hTDP1 cells + 20 nM CPT, ATP luminescence, 48 h; Potency, µM (highest dose often 46.2 µM), without a hit: top-dose activity change, negative = growth inhibition, most hits filed as inhibitors; 420,000 compounds, 12% hits; AID 686979, 2013; further: potency means the concentration at half of the fitted maximal effect; nearly all actives have a fitted effect of over 55% in size
#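 Chicken DT40 Tdp1-/- cells complemented with human TDP1, 400 cells/well, exposed to compounds plus 20 nM camptothecin for at least 48 h at 37 C; viability read as ATP content by CellTiter-Glo luminescence.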
# DT40 TDP1 no CPT: qHTS for Inhibitors of human tyrosyl-DNA phosphodiesterase 1 (TDP1): qHTS in cells in absence of CPT; DT40 Tdp1-/- hTDP1 cells, no CPT, ATP luminescence, 48 h; Potency, µM (top dose mostly 46.2 µM), without a hit: top-dose activity change, negative = growth inhibition, hits mostly inhibitors; 420,000 compounds, 15% hits; AID 686978, 2013; further: potency means the concentration at half of the fitted maximal effect; nearly all actives have a fitted effect of over 55% in size
#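 DT40 Tdp1-/-;hTDP1 cells, no CPT (DMSO vehicle only), 400 cells/well; compounds pin-transferred; ≥48 hr, 37 °C; CellTiter-Glo 30 min RT dark, luminescence read.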
# An asterisk follows results filed as active; ? = inconclusive; / = no result given; [ ] = another dose, or the depositor's remark. Unless noted, the call rests on the fitted dose curve; in most records, active means well fitted curve in the direction sought with a large enough effect; inconclusive means small, poorly fitted or top-dose-only effect, or another doubt; inactive means no such curve, though single readings can be large; an effect the other way counts as inactive or inconclusive. On the % scale 0 is the no-effect control and ±100 the full control effect.
SMILES,Giardia kill,ELG1 repair inh,IL1B secr inh,TDP1 block,TDP1 cell CPT,DT40 TDP1 no CPT
COc1cccc(CNC(=O)c2cccc(NC(=O)c3nsc4ccccc34)c2)c1,/,/,/,0%,?,21µM*
CCCSCCCNC(=O)c1sc2nc(C)cc(C)c2c1-n1cccc1,/,/,/,9%,?,?
CC1(C(=O)NCc2ccc(F)c(F)c2)Cc2c(-c3ccccc3)ccnc2O1 (stereo not given),/,/,20,/,10µM*,6.5µM*
COc1ccc(C2C(=O)N(C3CCC(C)CC3)CC(=O)N2Cc2ccc(C)cc2)cc1OC (stereo not given),/,/,/,5%,?,?
COCCCNc1nc2c(c(=O)n(Cc3ccc(Cl)cc3)c(=O)n2C)n1C,25,?,-6,/,-15%,-57%
CCOc1ccc(NC(=O)CN(c2ccc(OC)c(OC)c2)S(=O)(=O)c2ccc(C)cc2)cc1,4,?,74,3%,0%,8%
O=C(NCc1ccccc1)NC1COc2ccccc2C1 (stereo not given),/,/,/,-3%,12%,-5%
CCn1cnc2cc(NCc3ccc(C)cc3)ccc21,21,?,-57*,-11%,-9%,-25%
Cc1ccnc(NC(=O)COc2ccc3oc4c(c3c2)CCCC4)c1,-12,?,-29,-1%,?,12µM*
O=C(CCc1ccccc1)OCC(=O)c1cccc([N+](=O)[O-])c1,0,-4%,9,3%,-5%,-15%
O=C(Nc1nnc(-c2ccco2)o1)c1ccc(Cl)s1,1,14%,4,5%,21µM*,16µM*
COc1ccccc1C1C=C(c2ccc(F)cc2)Nc2nc(-c3ccc(Cl)cc3)nn21 (stereo not given),/,/,/,/,21µM*,16µM*
Cc1c(C(=O)Nc2ccccc2Cl)sc2ncnc(N(C)C3CCCCC3)c12,/,/,/,-4%,-11%,-10%
CCOC(=O)C1=CCC(c2ccccc2)N(S(=O)(=O)c2ccccc2C)C1 (stereo not given),/,/,10,/,?,23µM*
Cc1ccc(-c2nnc(-c3ccccc3)c(N3CCOCC3)n2)cc1,-12,?,15,7%,?,16µM*
Cn1c(C=O)c(C#Cc2ccccc2)c2ccccc21,-10,-4%,49,20µM*,?,23µM*
COC(=O)[C@@]12CCCN1[C@H](c1ccc(-c3ccc(OC)cc3)c(OC)c1)[C@@H]1C(=O)N(C)C(=O)[C@@H]12,-29,3%,19,2%,4.1µM*,4.1µM*
Fc1cccc(Cc2c(-c3cccc(Br)c3)nc3c(Cl)cc(C(F)(F)F)cn23)c1,/,/,0,/,-19%,-13%
COc1cccc(/C=N/NC(=O)CSc2cccc3cccnc23)c1,-19,-6%,58,/,?,12µM*
CCO[C@@H]1OC(C(=O)NCc2ccccc2)=C[C@H](c2cn(C(C)=O)c3ccccc23)[C@H]1CCCO,4,6%,-54*,6%,?,18µM*
O=C1Nc2ccc(Cl)cc2C(=O)C1(F)c1ccccc1 (stereo not given),-10,17%,?,5%,?,?
Cn1c(-c2ccccc2)cnc1NCc1cccc([N+](=O)[O-])c1,-19,0%,?,/,?,?
CCC(C)C(NC(=O)C(C)NC(=O)CNC(=O)OC(C)(C)C)C(N)=O (stereo not given),20,5%,6,3%,?,?
CCOC(=O)COc1ccc(CC)cc1C(=O)c1ccn2nc(-c3ccc(F)cc3)cc2n1,/,/,/,-5%,?,?
O=C(NCc1cccc(F)c1)c1cccc(NC(=O)c2nsc3ccccc23)c1,/,/,/,5%,23µM*,23µM*
SMILES,Giardia kill,ELG1 repair inh,IL1B secr inh,TDP1 block,TDP1 cell CPT,DT40 TDP1 no CPT
COc1ccc(C(=O)NCCS(=O)(=O)N(C)Cc2ccccc2)cc1,-11,2%,-6,/,-26%,?
Cc1cc2ncn(/N=C/c3ccc([N+](=O)[O-])s3)c2cc1C,-98*,4%,0,-4%,?,8.2µM*
O=C(Nc1cccc(F)c1)c1ccc2c(c1)N(Cc1ccccc1)C(=O)c1ccccc1S2(=O)=O,/,/,/,6%,?,?
CCOc1cc(C(=O)NCCC(=O)N2CCC3(CC2)NCCc2[nH]cnc23)cc(OCC)c1OCC,2,0%,0,2%,2%,16%
CCOc1cc(C)c(Cl)cc1S(=O)(=O)n1cnc2ccccc21,-13,0%,3,-1%,-28%,?
COc1cc(Cl)c(NC(=O)CCS(=O)(=O)c2cc3c(cc2Cl)NC(=O)CO3)c(OC)c1,/,/,/,7%,3%,-23%
COc1ccc(CNc2nc(C)c([N+](=O)[O-])c(C)c2C#N)cc1,13,-13%,-12,-3%,18µM*,?
CC(C)(C)c1nc(CN2CCCCC2)cc(CN2CCCCC2)c1O,16,?,-6,3%,18µM*,?
O=C(CSc1ccc(F)cc1)Nc1nnc(-c2ccco2)o1,29,24%,28,7%,?,?
CCOC(=O)N1CCN(C(=O)c2c(N)no[n+]2[O-])CC1,/,10%,/,0%,/,/
C=CCC(NCc1ccccc1)c1ccc(OC)cc1 (stereo not given),4,-6%,-11,/,?,26µM*
CCOc1cc(C2C(C(=O)OC)=C(C)NC3=C2C(=O)c2ccccc23)cc(Cl)c1O (stereo not given),/,/,/,/,?,18µM*
Cn1c(=O)c2c3c(sc2n2c(SCC(N)=O)nnc12)CC(C(C)(C)C)CC3 (stereo not given),1,23µM*,-1,4%,23µM*,?
Cc1ccc(C)c(N2CCN(C(=O)Cc3ccc(NC4=NC5CS(=O)(=O)CC5S4)cc3)CC2)c1 (stereo not given),10,-16%,-1,/,?,?
CC(=O)OCc1ccco1,/,/,/,0%,/,/
CCC(=O)Nc1nonc1-c1nc2ccccc2n1CCC(C)C,0,23µM*,-9,-3%,?,9.2µM*
O=C(CCNC(=O)c1ccccc1)OCC(=O)c1ccccc1,11,13%,0,6%,4%,2%
C/C(CCC(=O)OC[C@@H]1O[C@H](C#Cc2ccccc2)C=C[C@@H]1Oc1ccc(C)cc1)=N/O[C@@H](C)CN1CCCc2nc(C)c(C)cc21,/,/,/,11%[21 µM],/,/
COc1cccc(-c2nc(CS(=O)(=O)CC(=O)NCCN3CCOCC3)c(C)o2)c1,-10,-1%,-2,4%,8%,-19%
